This is an account of results in PubChem BioAssay AID504362 (National Center for Advancing Translational Sciences (NCATS), 2011).

Several values for one entry are separate records, joined by “and”; a condition that tells them apart may be missing. Equal entries are not always repeated. Results filed as inconclusive are left out. Activity calls are given as the source filed them. Calls come from the whole dose curve; as a rule, active = well fitted activation curve with a large enough effect; inconclusive = small, poorly fitted or top-dose-only effect; inactive = flat fitted curve, though single readings scatter.

The nature of this assay: qHTS Assay for Identifying a Potential Treatment of Ataxia-Telangiectasia: SAR for Probe. The following applies: F2112 A-T fibroblasts, NCS-induced pKAP1 AlphaLISA. An excerpt: NIH Chemical Genomics Center [NCGC] NIH Molecular Libraries Probe Centers Network [MLPCN] MLPCN Grant: MH089030-01 Assay Submitter (PI): Wei Zheng and Yosef Shiloh Ataxia-telangiectasia (A-T) is a devastating and progressive disease for which, there is no cure. Although A-T is a multisystem disease, it is stereotyped characterized by its neurological symptoms such as truncal ataxia, due to cerebellar cortical degeneration of the Purkinje and granule cells. Other symptoms of A-T are telangiectasias (dilated blood vessels), primary immunodeficiency, marked sensitivity to ionizing radiation (IR), chromosomal instability and predisposition to cancer. The underlying genetic cause of A-T is null mutations in the ATM (A-T mutated) gene. ATM is a nuclear serine/threonine kinase that functions as a master regulator of the cellular responses to double strand breaks (DSBs) in the DNA. Upon activation by DSBs, ATM phosphorylates a plethora of downstream targets, including KAP-1 on Ser82452. […] To screen for small molecules that will compensate for the loss of ATM in cells derived from A-T patients, we monitored KAP-1 phosphorylation as a readout for ATM-like activity using an AlphaLISA assay. […]
qHTS Assay Protocol: Step,Parameter,Value,Description 1. […] Readout, EnVision, EnVision plate reader. […] EnVision protocol for 1536-well AlphaScreen read (30ms excitation, 100ms read), about 10 min/plate.
In general terms: Quantitative high-throughput screening tests each substance at several concentrations.

As to `CC(=O)c1c(O)c(C)c(O)c(Cc2c(O)c3c(c(C(=O)/C=C/c4ccccc4)c2O)OC(C)(C)C=C3)c1O`, the Potency is 29.2 µM (active) and 10 µM (active).
